# “And” between values parts separate entries of the source, which are not always exact repeats. Equal entries are not always repeated. Records with an inconclusive call do not appear. Where a call stands in place of a potency, no number is given. The source made the active and inactive calls. Unless noted, calls follow the shape of the dose curve; as a rule, active = well fitted curve in the direction sought with a large enough effect; inconclusive = small, poorly fitted or top-dose-only effect, or another doubt; inactive = no such curve, though single readings can be large; an effect the other way counts as inactive or inconclusive.
# Assays:
# [1] = Confirmation and Secondary Assay for Modulators of Hemoglobin Beta Chain Splicing at IVS2 705 locus (AID 930);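 also: HeLa cells stably expressing the EGFP-705 splicing reporter; GFP fluorescence per well restored by corrected splicing of the IVS2-705 intron in EGFP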
# How it was run: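 Read-out: total peak GFP fluorescence per well (488 nm excitation, 500-520 nm emission) by laser-scanning cytometry. Cells: HeLa EGFP-705 splicing reporter, 2 days compound exposure in Optimem/2% FCS.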
# [2] = qHTS Assay for Lipid Storage Modulators (AID 1519; calls by dose curve); details: Drosophila S3 cells, BODIPY lipid droplet/cell ratio, laser cytometry, cells loaded with oleic acid
# How it was run: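 Cells seeded at 5,000 per well were treated with compounds over a concentration series and loaded with oleic acid (400 uM, as added). Lipid droplet fluorescence (488 nm excitation, 500-530 nm channel) was read by laser-scanning cytometry and normalized to 20 uM Triacsin C.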
# [3] = target: Tyrosyl-DNA phosphodiesterase 1 (Homo sapiens) (UniProt Q9NUW8); assay: Confirmation Assay for Inhibitors of Tyrosyl-DNA Phosphodiesterase (TDP1) (AID 489007); details: recombinant human TDP1 enzymatic activity, dose-response; also: potency is read from the fitted curve at half-maximal effect; nearly all actives have a fitted effect of over 40% in size
# How it was run: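 Recombinant human Tdp1 (1 nM final), expressed in E. coli, preincubated 15 min with compound. Then 15 nM 5'-biotin/3'-phosphotyrosine-FITC DNA substrate added for 5 min at room temperature. AlphaScreen beads (10 ug/ml) added for 10 min; cleavage gives signal loss.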
# [4] = target: Ubiquitin carboxyl-terminal hydrolase 1 (Homo sapiens) (UniProt O94782); assay: Inhibitors of USP1/UAF1: Pilot qHTS (AID 504865);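 also: rhodamine fluorescence freed from ubiquitin-rhodamine substrate followed over time; top concentration of the series differs between compounds; nearly all actives have a fitted effect of over 35% in size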
# How it was run: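 USP1/UAF1 complex at 1 nM preincubated 15 min at room temperature with compound, then Ub-Rho substrate added at 150 nM final. Fluorescence (480/540 nm) read kinetically in 50 mM HEPES pH 7.8, 0.5 mM EDTA, 1 mM TCEP, 0.1 mg/ml BSA, 0.01% Tween-20.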
# [5] = target: Luciferin 4-monooxygenase (Photinus pyralis) (UniProt P08659); assay: Biochemical firefly luciferase enzyme assay for NPC (AID 624030);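 also: purified P. pyralis luciferase at 10 nM with luciferin and ATP substrate; nearly all actives have a fitted effect of over 70% in size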
# How it was run: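 Purified P. pyralis luciferase at 10 nM in 50 mM Tris Acetate (final), luminescence read within 5 minutes of enzyme addition to compounds. Activity normalised to PTC124 versus DMSO; concentration-response curves classed by r2, magnitude and activity.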
# [6] = S16 Schwann cell viability assay (CellTiter-Glo assay) (AID 624031);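 also: cellular ATP luminescence as a viability measure; nearly all actives have a fitted effect of over 70% in size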
# How it was run: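 Untransfected S16 rat Schwann cells; compound 24 h, 37 °C/5% CO2; CellTiter-Glo ATP luminescence. % activity vs no-cell wells and DMSO controls (0%); concentration-effect curves classed by r2, response magnitude, activity.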
# [7] = S16 Schwann cell PMP22 intronic element firefly luciferase assay (AID 624032); also: nearly all actives have a fitted effect of over 30% in size
# How it was run: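 Rat S16 Schwann cells stably carrying firefly luciferase driven by a PMP22 intronic element, in 10% FBS, treated 24 h at 37 C. ONE-Glo luminescence normalized to PTC124 control and DMSO (0%); curves classed by r2, magnitude and activity.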
# [8] = qHTS profiling for inhibitors of Plasmodium falciparum proliferation (AID 504749); also: nearly all actives have a fitted effect of over 60% in size; details: P. falciparum in erythrocytes, SYBR Green DNA, 72 h, at 28.7 µM (top of the series)
# How it was run: (§1)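 P. falciparum-infected erythrocytes (0.3% parasitemia, 2.5% hematocrit) incubated with compound 72 h at 37 C, 5% CO2. Parasite DNA detected by SYBR Green after lysis, overnight at room temperature; normalised to 0.29 uM artemisinin and DMSO.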
# 3D7 = assay: as above; details: P. falciparum in erythrocytes, SYBR Green DNA, 72 h; series mostly up to 12.8 µM
# How it was run: as §1
# 7G8 = assay: as above; details: P. falciparum in erythrocytes, SYBR Green DNA, 72 h; series mostly up to 12.8 µM
# How it was run: as §1
# AA1029 = assay: as above; details: P. falciparum in erythrocytes, SYBR Green DNA, 72 h; series mostly up to 12.8 µM
# How it was run: as §1
# AS120 = assay: as above; details: P. falciparum in erythrocytes, SYBR Green DNA, 72 h; series mostly up to 28.7 µM
# How it was run: as §1
# ATS189 = assay: as above; details: P. falciparum in erythrocytes, SYBR Green DNA, 72 h; series mostly up to 12.8 µM
# How it was run: as §1
# ATS95 = assay: as above; details: P. falciparum in erythrocytes, SYBR Green DNA, 72 h; series mostly up to 12.8 µM
# How it was run: as §1
# C2A = assay: as above; details: P. falciparum in erythrocytes, SYBR Green DNA, 72 h; series mostly up to 12.8 µM
# How it was run: as §1
# CP185 = assay: as above; details: P. falciparum in erythrocytes, SYBR Green DNA, 72 h; series mostly up to 12.8 µM
# How it was run: as §1
# CP191 = assay: as above; details: P. falciparum in erythrocytes, SYBR Green DNA, 72 h; series mostly up to 12.8 µM
# How it was run: as §1
# CP192 = assay: as above; details: P. falciparum in erythrocytes, SYBR Green DNA, 72 h; series mostly up to 28.7 µM
# How it was run: as §1
# CP194 = assay: as above; details: P. falciparum in erythrocytes, SYBR Green DNA, 72 h; series mostly up to 12.8 µM
# How it was run: as §1
# CP201 = assay: as above; details: P. falciparum in erythrocytes, SYBR Green DNA, 72 h; series mostly up to 12.8 µM
# How it was run: as §1
# CP203 = assay: as above; details: P. falciparum in erythrocytes, SYBR Green DNA, 72 h; series mostly up to 12.8 µM
# How it was run: as §1
# CP211 = assay: as above; details: P. falciparum in erythrocytes, SYBR Green DNA, 72 h; series mostly up to 12.8 µM
# How it was run: as §1
# CP215 = assay: as above; details: P. falciparum in erythrocytes, SYBR Green DNA, 72 h; series mostly up to 28.7 µM
# How it was run: as §1
# CP217 = assay: as above; details: P. falciparum in erythrocytes, SYBR Green DNA, 72 h; series mostly up to 12.8 µM
# How it was run: as §1
# CP237 = assay: as above; details: P. falciparum in erythrocytes, SYBR Green DNA, 72 h; series mostly up to 12.8 µM
# How it was run: as §1
# CP238 = assay: as above; details: P. falciparum in erythrocytes, SYBR Green DNA, 72 h; series mostly up to 12.8 µM
# How it was run: as §1
# CP247 = assay: as above; details: P. falciparum in erythrocytes, SYBR Green DNA, 72 h; series mostly up to 12.8 µM
# How it was run: as §1
# CP250 = assay: as above; details: P. falciparum in erythrocytes, SYBR Green DNA, 72 h; series mostly up to 12.8 µM
# How it was run: as §1
# CP252 = assay: as above; details: P. falciparum in erythrocytes, SYBR Green DNA, 72 h; series mostly up to 12.8 µM
# How it was run: as §1
# CP256 = assay: as above; details: P. falciparum in erythrocytes, SYBR Green DNA, 72 h; series mostly up to 12.8 µM
# How it was run: as §1
# CP260 = assay: as above; details: P. falciparum in erythrocytes, SYBR Green DNA, 72 h; series mostly up to 12.8 µM
# How it was run: as §1
# Sequence of Ubiquitin carboxyl-terminal hydrolase 1 (Homo sapiens) (O94782 whole entry, looked up): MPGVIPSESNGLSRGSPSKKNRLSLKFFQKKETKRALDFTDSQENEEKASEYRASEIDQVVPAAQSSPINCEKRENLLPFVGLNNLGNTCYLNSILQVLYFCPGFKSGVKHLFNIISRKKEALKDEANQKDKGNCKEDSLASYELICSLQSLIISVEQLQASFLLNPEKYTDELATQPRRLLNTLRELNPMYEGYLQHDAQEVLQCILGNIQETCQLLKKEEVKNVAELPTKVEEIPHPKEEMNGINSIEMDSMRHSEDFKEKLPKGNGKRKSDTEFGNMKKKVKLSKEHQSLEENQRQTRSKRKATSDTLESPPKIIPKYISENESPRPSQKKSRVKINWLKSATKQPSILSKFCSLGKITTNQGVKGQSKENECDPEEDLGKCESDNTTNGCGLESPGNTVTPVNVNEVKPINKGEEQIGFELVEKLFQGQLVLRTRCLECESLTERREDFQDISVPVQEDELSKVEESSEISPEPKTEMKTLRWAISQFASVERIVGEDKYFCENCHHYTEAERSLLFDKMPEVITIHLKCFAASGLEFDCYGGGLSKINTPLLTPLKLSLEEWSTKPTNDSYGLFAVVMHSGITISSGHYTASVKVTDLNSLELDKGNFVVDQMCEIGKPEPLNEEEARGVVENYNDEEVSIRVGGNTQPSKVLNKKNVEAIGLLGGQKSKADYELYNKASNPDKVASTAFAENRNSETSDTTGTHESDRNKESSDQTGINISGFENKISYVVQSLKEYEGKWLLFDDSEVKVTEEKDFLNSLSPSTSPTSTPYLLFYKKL
# Sequence of Tyrosyl-DNA phosphodiesterase 1 (Homo sapiens) (Q9NUW8 whole entry, looked up): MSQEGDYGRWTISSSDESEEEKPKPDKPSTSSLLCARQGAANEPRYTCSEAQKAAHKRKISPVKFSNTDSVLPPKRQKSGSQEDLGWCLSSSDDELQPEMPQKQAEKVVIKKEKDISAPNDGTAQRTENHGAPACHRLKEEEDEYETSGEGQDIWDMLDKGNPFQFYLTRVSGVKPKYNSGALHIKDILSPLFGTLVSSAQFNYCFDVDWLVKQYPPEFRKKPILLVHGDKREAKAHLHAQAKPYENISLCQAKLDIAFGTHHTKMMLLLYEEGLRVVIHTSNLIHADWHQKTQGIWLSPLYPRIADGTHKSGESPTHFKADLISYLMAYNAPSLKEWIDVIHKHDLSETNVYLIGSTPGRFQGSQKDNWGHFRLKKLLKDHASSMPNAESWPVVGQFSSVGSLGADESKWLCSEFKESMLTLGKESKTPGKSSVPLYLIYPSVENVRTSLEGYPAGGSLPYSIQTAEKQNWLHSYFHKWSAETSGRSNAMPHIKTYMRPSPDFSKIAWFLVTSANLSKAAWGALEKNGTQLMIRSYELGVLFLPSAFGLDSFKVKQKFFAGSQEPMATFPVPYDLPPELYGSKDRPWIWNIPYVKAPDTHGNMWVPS
# Sequence of Luciferin 4-monooxygenase (Photinus pyralis) (P08659 whole entry, looked up): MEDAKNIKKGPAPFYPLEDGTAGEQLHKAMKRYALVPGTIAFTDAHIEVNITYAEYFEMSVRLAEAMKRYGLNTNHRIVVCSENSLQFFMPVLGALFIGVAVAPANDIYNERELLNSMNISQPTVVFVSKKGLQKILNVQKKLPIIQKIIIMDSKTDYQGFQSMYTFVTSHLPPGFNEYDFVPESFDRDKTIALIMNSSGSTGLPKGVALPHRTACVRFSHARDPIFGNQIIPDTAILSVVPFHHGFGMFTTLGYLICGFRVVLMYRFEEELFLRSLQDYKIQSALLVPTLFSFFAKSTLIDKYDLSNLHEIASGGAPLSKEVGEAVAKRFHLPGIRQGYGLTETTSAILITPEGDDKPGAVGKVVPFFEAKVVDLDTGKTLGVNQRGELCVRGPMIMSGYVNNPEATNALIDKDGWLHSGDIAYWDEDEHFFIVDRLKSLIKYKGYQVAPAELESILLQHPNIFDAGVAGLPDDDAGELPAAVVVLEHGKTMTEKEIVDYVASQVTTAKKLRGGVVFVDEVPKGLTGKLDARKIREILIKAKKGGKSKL
structure (smiles),measurement,setting,value
CO/N=C(/C(=O)NC1C(=O)N2C(C(=O)O)=C(CSc3nc(=O)c(O)nn3C)CSC12)c1csc(N)n1 (centres undefined),outcome,[1],inactive
same,"activity change, negative = inhibition",[2]; at 57.5 µM (top of the series),7.84% (inactive) and 13.9% (inactive)
same,max response,[2]; measured here: cell count channel max response,7.61% and 7.25%
same,max response,[2]; measured here: lipid channel max response,18.4% and 25.1%
same,Potency,[3],1.78 µM (active) and 12.6 µM (active)
same,Potency,[4],inactive
same,outcome,[5],inactive
same,Potency,[6],inactive
same,Potency,[7],inactive
same,"activity, negative = inhibition",[8]; parasite line A,11.8% (inactive)
same,"activity, negative = inhibition",[8]; parasite line B,6.03% (inactive)
same,Potency,3D7,inactive
same,Potency,7G8,inactive
same,Potency,AA1029,inactive
same,Potency,AS120,inactive
same,Potency,ATS189,inactive
same,Potency,ATS95,inactive
same,Potency,C2A,inactive
same,Potency,CP185,inactive
same,Potency,CP191,inactive
same,Potency,CP192,inactive
same,Potency,CP194,inactive
same,Potency,CP201,inactive
same,Potency,CP203,inactive
same,Potency,CP211,inactive
same,Potency,CP215,inactive
same,Potency,CP217,inactive
same,Potency,CP237,inactive
same,Potency,CP238,inactive
same,Potency,CP247,inactive
same,Potency,CP250,inactive
same,Potency,CP252,inactive
same,Potency,CP256,inactive
same,Potency,CP260,inactive
